# Bioassay records from PubChem.
# DT40 TDP1 CPT: DT40-hTDP1 cell growth loss with CPT; AID 686979; 420,000 compounds, 12% hits; chicken DT40 Tdp1-/-;hTDP1 cells + 20 nM CPT, ATP luminescence, 48 h; Potency, µM (top dose mostly 46.2 µM), inactives show top-dose activity change, negative = growth inhibition, hits mostly inhibitors; also: potency is read from the fitted curve at half-maximal effect; nearly all actives have a fitted effect of over 55% in size
#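 Chicken DT40 Tdp1-/- cells stably complemented with human TDP1 were seeded at 400 cells/well in medium containing 20 nM camptothecin, exposed to pin-transferred compounds, and grown at 37 °C for at least 48 hr. Viability was read as ATP luminescence.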
# HT1080 IDH1KD tx: kills HT-1080 cells with IDH1 knockdown; HT-1080 IDH1 knockdown viability, ATP luminescence, 48 h; Potency, µM (doses to about 46.1 µM), without a hit: at the top dose activity, negative = toxicity, hits mostly cytotoxic; 360,000 compounds, 2% hits;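 also: potency is read from the fitted curve at half-maximal effect; 0% = DMSO wells and -100% = cell-free medium wells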
#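 Luminescent ATP read-out (CellTiter-Glo, 10 min at room temperature) after 48 h compound exposure at 37 °C gave viability of IDH1-knockdown HT-1080 cells. Activity was normalised to DMSO and cell-free wells, then fitted as concentration-response curves.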
# HT1080NT lethal: kills 2HG-producing HT-1080-NT fibrosarcoma cells | Potency, µM (series often up to 46.1 µM), for the others: at the highest dose activity, negative = less viability, usual class: cytotoxic | HT-1080-NT fibrosarcoma viability, CellTiter-Glo ATP luminescence, 48 h | AID 686970 | 360,000 compounds, 1.6% hits;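 also: NT is the 2HG producing partner of a matched IDH1 knockdown line; potency is read from the fitted curve at half-maximal effect; 0% = DMSO-treated cells and -100% = media-only wells without cells; nearly all actives have a fitted effect of over 55% in size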
#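 750 cells/well, RPMI + 5% FBS; 2 h settle, compound pin-transfer, 48 h at 37 degrees C. CellTiter-Glo 10 min RT, luminescence. Normalized to DMSO and media-only wells.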
# TDP1 cell noCPT: qHTS for Inhibitors of human tyrosyl-DNA phosphodiesterase 1 (TDP1): qHTS in cells in absence of CPT. 420,000 compounds, 15% hits. AID 686978, 2013. Potency, µM (top dose mostly 46.2 µM), for inactives: at the top dose activity change, negative = growth inhibition, usual class: inhibitors. DT40 Tdp1-/- hTDP1 cells, no CPT, ATP luminescence, 48 h; also: potency is read from the fitted curve at half-maximal effect; nearly all actives have a fitted effect of over 55% in size
#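 No-CPT arm: Tdp1-/-;hTDP1 DT40 cells (400/well) plus compounds, incubated ≥48 hr at 37 °C. Readout CellTiter-Glo luminescence.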
# IL-1B inflam inh: inhibitors of inflammasome signaling (IL-1 beta secretion); 360,000 compounds, 4.7% hits; activity change, % at 57.5 µM; THP-1 LPS/ATP IL-1B secretion, AlphaLISA, 16 h; active compounds read low; AID 743279; in the data active = activity change below about -50%; inconclusive = mostly about -30% to -49%
#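 THP-1 cells pretreated 1 hr with compounds (up to 57.5 uM final), then stimulated with LPS (250 ng/mL final) plus ATP (1.25 mM final); secreted IL-1B measured by AlphaLISA after 16 hr, decreased signal indicating inhibition.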
# The depositor's hits bear a star; ? = inconclusive; / = no result shown. This is a sample that favours compounds with a hit; in the whole collection about 19% have one here. Unless noted, calls follow the shape of the dose curve; as a rule, active = well fitted curve in the direction sought with a large enough effect; inconclusive = small, poorly fitted or top-dose-only effect, or another doubt; inactive = no such curve, though single readings can be large; an effect the other way counts as inactive or inconclusive. Unless noted, % is scaled to controls: 0 for no effect and ±100 for the full control effect.
SMILES,DT40 TDP1 CPT,HT1080 IDH1KD tx,HT1080NT lethal,TDP1 cell noCPT,IL-1B inflam inh
Cc1ccccc1Oc1ccc(NC(=O)C2CC=CCC2C(=O)O)cc1 (stereo not drawn),14.6µM*,-3.8%,-5.4%,6.51µM*,0.0
Cc1cccc(C)c1NC(=O)NC1(C(=O)N2CCCC2)CCCCC1,2.0%,18.9%,11.4%,6.9%,0.8
CCC(=O)c1cn(CC(=O)Nc2cc(C)ccc2C)c2ccccc12,-2.4%,6.3%,4.3%,-6.4%,9.7
Oc1c(CN2CCOCC2)cc(CN2CCOCC2)c(O)c1O,18.4µM*,-1.8%,4.4%,?,13.6
Cc1cccc(N2CCN(C(=O)c3ccc4c(c3)CCN4S(C)(=O)=O)CC2)c1C,13µM*,-0.4%,0.0%,?,-50.9*
COc1ccc(NC(=O)NCCc2cccc(Cl)c2)cc1OC,-16.6%,-1.7%,-4.4%,-7.3%,-20.4
CCc1ccccc1N(C)C(=O)c1cn(-c2cccc(OC)c2)c(=O)c2ccccc12,14.6µM*,/,/,16.4µM*,/
CC(=O)NN1C(=O)c2ccc(Oc3cccc([N+](=O)[O-])c3)cc2C1=O,-17.7%,10.0%,5.6%,-3.5%,7.9
COC(=O)c1sc(NC(=O)c2ccco2)nc1C,?,-4.9%,4.6%,?,14.1
O=C(CSc1ncc(-c2ccc(F)cc2)n1Cc1ccco1)Nc1ccc2c(c1)OCO2,29.1µM*,-26.1%,-18.4%,?,-63.8*
CN1CCN(S(=O)(=O)c2ccc(C#N)cc2)C(c2ccccc2)C1 (stereo not drawn),-5.0%,10.0%,9.1%,-8.8%,14.2
O=C(CN1C(=O)COc2ccc(S(=O)(=O)N3CCCCC3)cc21)NCc1ccc(Cl)cc1,?,-24.7%,-13.7%,?,30.8
COc1cc(NC(=O)c2cc3c(=O)oc4ccc(C)cc4c3s2)cc(OC)c1OC,-2.2%,/,/,-7.5%,/
O=C1C(NS(=O)(=O)c2cccs2)=C(N2CCN(c3cccc(C(F)(F)F)c3)CC2)C(=O)c2ccccc21,16.4µM*,?,?,23.1µM*,-24.0
CCN(CC(=O)NCc1cccs1)C(=O)c1cccc(S(=O)(=O)N(CC)c2ccccc2)c1,?,0.0%,-4.5%,23.1µM*,9.2
CCOc1ccc(CN(C)C(=O)CCNC(=O)c2ccco2)cc1,-6.7%,11.9%,-0.3%,-2.7%,-4.7
O=C(Nc1ccc(NC(=O)c2cccs2)cc1)c1ccc2c(c1)OCCO2,-17.1%,1.9%,-7.9%,-16.4%,32.9
c1ccc(-c2nc(-c3ccccn3)no2)cc1,16.4µM*,10µM*,12.6µM*,?,21.7
Cc1cc(N2CCN(C(=O)c3ccco3)CC2)n2ncnc2n1,-3.8%,20.1%,22.4%,-7.3%,-12.0
CCc1ccccc1NC(=O)CCCn1c(=O)c2cccn2c2ccccc21,?,/,/,16.4µM*,/
Cc1ccc2oc(-c3ccc(NC(=O)c4ccc5c(c4)OCO5)cc3)nc2c1,?,-7.6%,-11.6%,?,0.6
CC1=CCC(C(=O)O)C(C(=O)NC2CCCCC2)C1 (stereo not drawn),8.1%,1.4%,-2.9%,0.0%,-0.1
COc1cc(C(=O)N2CCN(c3ccccc3)CC2)c2ccccc2n1,0.92µM*,0.517µM*,?,0.731µM*,78.2
Cc1ccc(/C=N/NC(=O)c2n[nH]c3c2CCCC3)cc1,0.82µM*,0.13µM*,0.164µM*,0.92µM*,/
CCc1ccc2[nH]cc(C(=O)OCCOC)c(=O)c2c1,?,12.8%,7.1%,23.1µM*,7.6
SMILES,DT40 TDP1 CPT,HT1080 IDH1KD tx,HT1080NT lethal,TDP1 cell noCPT,IL-1B inflam inh
CCOC(=O)c1c(O)cc(C)[nH]c1=O,2.0%,-1.4%,-2.3%,0.8%,14.4
Cc1c(Cl)ccc2sc(NC(=O)c3ccc(S(=O)(=O)N4CCCC4)cc3)nc12,-24.8%,/,/,-21.0%,/
OC[C@@H]1CN(Cc2ccco2)C[C@H](n2cnc3c(N4CCN(c5ccccc5)CC4)ncnc32)O1,23.1µM*,-9.4%,-10.3%,23.1µM*,9.2
COc1cc(/C=N/N=C2/C(=O)Nc3ccccc32)cc(OC)c1O,-49.3%,?,-13.8%,?,?
COc1ccccc1N1CCN(C(=O)C(=O)c2c(C)[nH]c3ccccc23)CC1,-15.6%,-2.4%,-0.1%,-29.0%,4.1
O=C(CN1CCC(c2nc3ccccc3s2)CC1)NCc1cccs1,?,?,10µM*,18.4µM*,-21.9
CN(C)S(=O)(=O)c1ccc(N2CCCC2)c(C(=O)OCC(=O)N2CCN(c3ccccc3)CC2)c1,?,-3.3%,1.3%,?,-8.2
COc1ccc(-c2csc(N(CCCN(C)C)C(=O)c3ccc(C(C)(C)C)cc3)n2)cc1,?,16.4µM*,?,?,-80.4*
O=S(=O)(Nc1ccc2oc(-c3ccccc3)nc2c1)c1ccccc1,-28.1%,?,?,-12.9%,?
NC(=O)Cc1ccc(OCc2nn[nH]n2)cc1,-0.4%,5.2%,3.3%,12.2%,19.8
Cn1c(C(=O)N2CCN(c3ccc(F)cc3)CC2)cc2ccccc21,-2.9%,-1.0%,-0.1%,?,5.8
Fc1ccccc1CSc1ncnc2c1ncn2C1CCCCO1 (stereo not drawn),-15.7%,-0.1%,-7.6%,?,-8.3
Cc1cc2c(c(-c3cnccn3)c1)OC(CNC(=O)c1cc(C(C)C)[nH]n1)C2 (stereo not drawn),-23.6%,/,/,-23.0%,/
COc1ccc(OC)c(NS(=O)(=O)c2ccc(Cl)s2)c1,?,?,?,?,5.8
CC(C)(C)c1ccc(OCCC(=O)OCC(=O)Nc2cccnc2Cl)cc1,?,-3.2%,1.9%,16.4µM*,-9.6
COc1ccc(O)c(/C=C2/SC(=S)N(Cc3ccccc3)C2=O)c1,?,1.0%,-0.4%,20.6µM*,4.7
COc1ccc(CNC(=O)c2c(Nc3ccccc3C)sc(C(=O)c3ccccc3)c2N)cc1,?,/,/,5.17µM*,/
CN(C)c1ccc(/C=C/c2sc3ccccc3[n+]2Cc2ccccc2)cc1,0.112µM*,/,/,0.1µM*,/
CN(c1ccccc1)S(=O)(=O)c1cc(C(=O)OCC(=O)c2c(N)n(C)c(=O)n(C)c2=O)ccc1Cl,25.9µM*,-1.0%,-7.7%,?,21.3
Cc1cc(C(=O)OCC(=O)N2CCN(c3ccccc3)CC2)c2ccccc2n1,?,6.2%,7.3%,?,-3.0
CCN1C(=O)[C@H]2[C@@H](c3ccc(-c4ccccc4)c(OC)c3)N[C@@](CC(C)C)(C(=O)OC)[C@H]2C1=O,18.4µM*,-4.6%,-3.0%,14.6µM*,0.0
